From PubChem BioAssay AID2216 (Broad Institute, 2009)
Among all 300,000 compounds or so, about 3,300 (1.1%) were called active. Another 6% or so got no clear call; they are omitted. The entries come from a sample that favours actives as a whole. Unmarked numbers belong to inactive results.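 The calls were made as follows: active = more than half of the replicate wells show a fall in the fluorescence ratio signal beyond about 16% (limit read from the data, passing the limit was not always enough); inconclusive = exactly half of the replicate wells pass the set limit; inactive = fewer than half of replicates pass the limit.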

What follows are compounds tested on Ran GTPase (GTP-bound) - importin-beta complex (assay: inhibitors of RanGTP-importin-beta interaction, primary screen, biochemical, FRET, CFP-Ran, YFP-importin-beta, homogeneous (AID 2216;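 also: 0% = DMSO wells and 100% = Ran loaded with GDP instead of GTP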)). Conditions: cell-free CFP-Ran/YFP-importin-beta FRET ratio; hits give high values; concentration not given here.
`C/C(=N/OC(=O)c1c(-c2c(F)cccc2Cl)noc1C)c1cnccn1` showed an inhibition of -0.76%. `CC(C)CN(C(=O)COC(=O)c1ccc(Cl)c(N)c1)c1c(N)n(Cc2ccccc2)c(=O)[nH]c1=O` gave an inhibition of 3.15%. In the case of `Cc1ccc2nnn(Cc3cccc(C(C)(C)C)c3O)c2c1`, the inhibition is reported as 9.31%. `Cc1sc2ncnc(N3CCC(C(=O)Nc4nc5ccc(Cl)cc5s4)CC3)c2c1C` was tested, and the inhibition was 2.82%. For `CN(C)CCCn1c(N)c(C#N)c2nc(C#N)c(C#N)nc21`, the inhibition was 27.1% (active). `CN(C)CCCNC(=O)c1ccc2[nH]c3ccccc3c2c1` gave an inhibition of -2.02%. In the case of `CN(C)S(=O)(=O)c1ccc(N2CCCC2)c(C(=O)Nc2ccc(Br)cc2F)c1`, the inhibition is reported as 0.866%. In the case of `COc1ccc(OC)c2sc(NC(=O)C3COc4ccccc4O3)nc12` (centres undefined), the inhibition is reported as 18.3% (active). `COc1ccc(NC(=O)CN(C)C(=O)c2n[nH]c3ccccc23)cc1` gave an inhibition of -0.623%. With `CCOC(=O)c1c(NC(=S)Nc2ccccc2)sc2c1CCN(C)C2` the inhibition was 70% (active). Work on `CCOC(=O)c1c(NC(=O)NC(C)(C)C)sc2c1CCN(C)C2` yielded an inhibition of 12%. Compound `CCCCn1c(N)c(N(CCOC)C(=O)c2sc3ccccc3c2Cl)c(=O)[nH]c1=O` has an inhibition of 7.27%. Work on `COc1ccc2oc(C(=O)NCc3ccco3)c(C)c2c1` yielded an inhibition of -0.417%. `C=CCNC(=S)N1CCc2[nH]c3ccccc3c2C1` was tested, and the inhibition was 3.44%. `COc1ccc(C(CNC(=O)c2ccc(S(=O)(=O)Nc3ccccc3C)cc2)N2CCOCC2)cc1` (centres undefined) showed an inhibition of 0.862%. Compound `O=C(N/N=C/c1cc(Br)c(O)c([N+](=O)[O-])c1)C(O)(c1ccccc1)c1ccccc1` has an inhibition of -0.0435%. `Cc1c(C(=O)Nc2cccc(Cl)c2)cn2c(nc3ccccc32)c1C#N` gave an inhibition of 10.5%. For `N#C/C(=C\c1ccc(N2CCOCC2)o1)C(=O)N1CCOCC1`, the inhibition was 56.4% (active). For `O=C(Nc1ccccc1-c1nc2ccccc2[nH]c1=O)c1cccs1`, the inhibition was -0.663%. With `CN(C(=O)c1cc2c(=O)n3ccccc3nc2s1)C1CCCCC1` the inhibition was 2.4%. With `COCc1[nH]nc2c1C(C1C=CCCC1)C(C#N)=C(N)O2` (centres undefined) the inhibition was -7.86%. `Cc1cc(C)c2nc(-c3ccco3)cc(C(=O)O)c2c1` showed an inhibition of -1.33%. Work on `CCOc1ccc(C(=O)CCN2CCOCC2)cc1` yielded an inhibition of 4.03%. In the case of `COc1cccc(C(=O)c2cc3ccc(O)cc3oc2=O)c1`, the inhibition is reported as 26.4% (active). Work on `CC(C)N(C(=O)Cn1cc(S(=O)(=O)CC(=O)N2CCOCC2)c2ccccc21)C(C)C` yielded an inhibition of 2.93%. Compound `CS(=O)(=O)N(CC(O)Cn1c2ccccc2c2ccccc21)c1cccc2ccccc12` (centres undefined) has an inhibition of 2.16%. In the case of `COc1ccccc1C(=O)Nc1ccccc1C(=O)Nc1ccccc1`, the inhibition is reported as 3.3%. For `COc1ccccc1CCNS(=O)(=O)c1cc2c3c(c1)C(C)C(=O)N3CCC2` (centres undefined), the inhibition was 4.16%. With `COc1ccc(C(CNC(=O)c2cccc(NS(=O)(=O)c3ccc(C)c(F)c3)c2)N2CCCC2)cc1` (centres undefined) the inhibition was -0.978%.
